# Data published in PubChem BioAssay (NCATS).
# Inconclusive results are not listed. Entries that show only a call come without a potency. Active and inactive are the calls of the source. Unless noted, calls follow the shape of the dose curve; as a rule, active = well fitted curve in the direction sought with a large enough effect; inconclusive = small, poorly fitted or top-dose-only effect, or another doubt; inactive = no such curve, though single readings can be large; an effect the other way counts as inactive or inconclusive.
# Assays:
# [1] = qHTS Assay for Lipid Storage Modulators (AID 1519; calls by dose curve); settings: Drosophila S3 cells, BODIPY lipid droplet/cell ratio, laser cytometry, cells loaded with oleic acid
# Method in brief: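 Cells seeded at 5,000 per well were treated with compounds over a concentration series and loaded with oleic acid (400 uM, as added). Lipid droplet fluorescence (488 nm excitation, 500-530 nm channel) was read by laser-scanning cytometry and normalized to 20 uM Triacsin C.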
# [2] = target: Alpha-galactosidase A (Homo sapiens) (UniProt P06280); assay: Counterscreen for Glucocerebrosidase Inhibitors: qHTS Assay for Human alpha-Galactosidase at pH 4.5 (AID 992); settings: purified enzyme, fluorogenic substrate; series mostly up to 76.9 µM
# Method in brief: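 Steps: enzyme (2 nM final), then compound across 0.7 nM to 77 uM, then 80 uM fluorogenic galactopyranoside substrate; incubate 20 min at room temperature; quench at pH 10; measure fluorescence at 365/440 nm.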
# [3] = target: alpha-glucosidase (Oryza sativa, rice) (UniProt Q653V4); assay: Counterscreen for Glucocerebrosidase Inhibitors: qHTS Assay for Rice alpha-Glucosidase at pH 5.0 (AID 997); settings: rice alpha-glucosidase enzyme activity; series mostly up to 76.9 µM
# Method in brief: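 Endpoint fluorogenic assay at pH 5.0: compounds (0.7 nM to 77 uM) titrated against 4 nM rice enzyme and 400 uM 4-MU-alpha-glucoside for 20 min at room temperature; NaOH/glycine stop, read ex 365/em 440 nm, Hill-fitted AC50.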
# [4] = target: DNA repair nuclease/redox regulator APEX1 (Homo sapiens) (UniProt P27695); assay: qHTS Validation Assay for Inhibitors of the Human Apurinic/apyrimidinic Endonuclease 1 (APE1) (AID 1705;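 also: TAMRA fluorescence gain over two minutes as APE1 cuts a quenched THF abasic duplex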); settings: purified APE1 endonuclease activity, fluorescence, titration; series mostly up to 57.1 µM
# Method in brief: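 Fluorogenic double-stranded THF abasic-site substrate (5'-TAMRA/3'-BHQ-2), 50 nM final. Enzyme preincubated with compound 15 min at room temperature, then substrate added. Kinetic fluorescence (ex 525/em 598 nm) read three times at 60 s intervals; activity taken as third-minus-first read difference.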
# [5] = Cell Viability - LYMP2-025 (AID 976); settings: LYMP2-025 lymphoblastoid cell viability; series mostly up to 92.2 µM
# Method in brief: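 Luminescent ATP readout after 24 hr treatment of a human lymphoblastoid line (LYMP2-025, 2500 cells/well, 37 C). Reagent developed 30 min at room temperature; AC50 fitted with the Hill equation.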
# [6] = Cell Viability - LYMP2-006 (AID 978); settings: LYMP2-006 lymphoblastoid cell viability, qHTS; series mostly up to 92.2 µM; also: nearly all actives have a fitted effect of over 60% in size
# Method in brief: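 Human lymphoblastoid cells (LYMP2-006), 2500/well in complete medium, were treated with compound for 24 hr at 37 C. Cellular ATP was read by CellTiter-Glo luminescence after 30 min, and AC50 values came from Hill-equation fits of concentration-response data.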
# [7] = Cell Viability - LYMP2-008 (AID 980); settings: LYMP2-008 lymphoblastoid cell viability, qHTS; series mostly up to 92.2 µM; also: nearly all actives have a fitted effect of over 60% in size
# Method in brief: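 Measured: ATP-dependent luminescence, proportional to viable cell number, in human lymphoblastoid cells treated 24 hr with compound in complete culture medium. Values are AC50s from Hill-equation modelling of qHTS titrations.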
# [8] = Cell Viability - LYMP2-018 (AID 985); settings: LYMP2-018 lymphoblastoid cells, viability (qHTS); series mostly up to 92.2 µM; also: nearly all actives have a fitted effect of over 50% in size
# Method in brief: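 In this qHTS viability assay, cells are treated for 24 hr and cellular ATP is quantified by luciferase-based luminescence, with tetraoctylammonium bromide as positive control.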
# [9] = Cell Viability - LYMP1-002 - Assay at 24 hr (AID 993); settings: LYMP1-002 lymphoblastoid cells viability; series mostly up to 92.2 µM
# Method in brief: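 Viability was judged from intracellular ATP using a luciferase read-out, following a 24-hour compound incubation at 37 C of lymphoblastoid cells seeded at 2500 per well. Concentration-response data were fitted to the Hill equation for AC50.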
# [10] = Cell Viability - LYMP1-002 - Assay at 40 hr (AID 994); settings: LYMP1-002 lymphoblastoid cell viability; series mostly up to 92.2 µM; also: nearly all actives have a fitted effect of over 60% in size
# Method in brief: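 Concentration-dependent ATP loss after 40 hr treatment at 37 C defined toxicity; AC50 values were obtained by fitting the standard Hill equation.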
# [11] = Cell Viability - LYMP2-002 (AID 977); settings: LYMP2-002 lymphoblastoid cell viability, qHTS; series mostly up to 92.2 µM;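 also: compound exposure lasted 24 h at 37 °C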
# Method in brief: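 Human lymphoblastoid cells (2500/well) in complete medium were preincubated 5 hr at 37 C, then exposed to compounds for 24 hr at 37 C. Intracellular ATP was read by CellTiter-Glo luminescence; AC50 came from Hill-equation concentration-response fits.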
# [12] = Cell Viability - LYMP2-007 (AID 979); settings: LYMP2-007 lymphoblastoid cell viability; series mostly up to 92.2 µM;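 also: cells exposed to compound for 24 h before reading; nearly all actives have a fitted effect of over 60% in size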
# Method in brief: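 Measured via luciferase-based ATP quantitation: lymphoblastoid cells, 24 hr compound exposure at 37 C, AC50 from Hill fits.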
# [13] = Cell Viability - LYMP2-010 (AID 981); settings: LYMP2-010 lymphoblastoid cell viability, qHTS; series mostly up to 92.2 µM; also: nearly all actives have a fitted effect of over 55% in size
# Method in brief: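 This 24 hr viability screen uses LYMP2-010 lymphoblastoid cells, quantifies ATP via luciferase luminescence, and derives AC50 from Hill fits of qHTS concentration-response data.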
# [14] = Cell Viability - LYMP2-012 (AID 982); settings: LYMP2-012 lymphoblastoid cell viability qHTS; series mostly up to 92.2 µM;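 also: cellular ATP by luciferase luminescence where a drop means cytotoxicity; cells exposed to compound for one day before reading; nearly all actives have a fitted effect of over 55% in size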
# [15] = Cell Viability - LYMP2-014 (AID 983); settings: LYMP2-014 lymphoblastoid cells, viability qHTS; series mostly up to 92.2 µM; also: nearly all actives have a fitted effect of over 50% in size
# Method in brief: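 Quantitative HTS in lymphoblastoid cells: 24 hr compound exposure, then CellTiter-Glo ATP luminescence. Positive control was tetraoctylammonium bromide, 6.4pM to 92 uM.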
# [16] = Cell Viability - LYMP2-020 (AID 986); settings: series mostly up to 92.2 µM; also: nearly all actives have a fitted effect of over 55% in size
# Method in brief: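 Cells at 2500 per well receive a 24 hr compound exposure at 37 C. Viability is measured as ATP-dependent luciferase luminescence, with AC50 modeled from qHTS concentration-response curves.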
# [17] = Cell Viability - LYMP2-022 (AID 987); settings: LYMP2-022 lymphoblastoid cell viability; series mostly up to 92.2 µM; also: nearly all actives have a fitted effect of over 55% in size
# Method in brief: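 In this qHTS cytotoxicity screen, compound titrations were incubated 24 hr at 37 C with human lymphoblastoid cells in complete medium. Luciferase-based ATP luminescence provided the viability signal.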
# [18] = Cell Viability - LYMP2-024 (AID 988); settings: LYMP2-024 lymphoblastoid cell viability; series mostly up to 92.2 µM; also: nearly all actives have a fitted effect of over 60% in size
# Method in brief: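 Cells at 2500 per well received compound for 24 hr after a 5 hr settling period. Viability was scored by CellTiter-Glo luminescence, with AC50 from Hill fits.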
# [19] = Cell Viability - LYMP2-026 (AID 989); settings: LYMP2-026 lymphoblastoid cell viability, qHTS; series mostly up to 92.2 µM; also: nearly all actives have a fitted effect of over 50% in size
# Method in brief: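 Acute toxicity screen in complete culture medium, with 24 hr compound exposure at 37 C. Viability read as cellular ATP via luciferase reaction, with tetraoctylammonium bromide (6.4pM to 92 uM) as positive control.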
# [20] = measured here: cell count channel max response
# [21] = measured here: lipid channel max response
# DNA repair nuclease/redox regulator APEX1 (Homo sapiens), sequence (P27695 whole entry, looked up): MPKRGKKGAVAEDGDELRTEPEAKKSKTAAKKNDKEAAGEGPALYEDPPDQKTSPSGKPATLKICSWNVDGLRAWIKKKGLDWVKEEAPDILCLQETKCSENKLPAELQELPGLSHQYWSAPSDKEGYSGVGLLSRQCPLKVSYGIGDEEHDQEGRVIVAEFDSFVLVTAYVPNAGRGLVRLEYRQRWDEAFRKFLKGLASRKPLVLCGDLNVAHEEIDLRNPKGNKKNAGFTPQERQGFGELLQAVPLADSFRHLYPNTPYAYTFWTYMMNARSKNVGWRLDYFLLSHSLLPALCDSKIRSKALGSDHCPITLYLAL
# Alpha-galactosidase A (Homo sapiens), sequence (P06280 whole entry, looked up): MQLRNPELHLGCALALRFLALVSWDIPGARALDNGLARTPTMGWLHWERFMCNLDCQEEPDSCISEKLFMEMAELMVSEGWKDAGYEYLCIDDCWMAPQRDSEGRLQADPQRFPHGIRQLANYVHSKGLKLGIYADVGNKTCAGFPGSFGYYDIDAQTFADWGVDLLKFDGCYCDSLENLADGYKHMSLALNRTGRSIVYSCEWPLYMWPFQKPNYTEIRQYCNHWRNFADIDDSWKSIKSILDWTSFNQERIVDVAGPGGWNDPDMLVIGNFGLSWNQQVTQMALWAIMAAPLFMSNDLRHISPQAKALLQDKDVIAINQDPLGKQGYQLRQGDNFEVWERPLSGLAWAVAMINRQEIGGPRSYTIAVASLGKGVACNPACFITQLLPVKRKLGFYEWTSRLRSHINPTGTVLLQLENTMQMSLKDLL
smiles,measurement,setting,value
CC(=O)Nc1ccc(OC(=O)c2ccccc2O)cc1,"activity change, negative = inhibition",[1]; at 57.5 µM (top of the series),5.77% (inactive)
same,max response,[1]; [20],14.6%
same,max response,[1]; [21],24.9%
CN1CCc2c(c3ccccc3n2Cc2ccccc2)C1,"activity change, negative = inhibition",[1]; at 25.7 µM (top of the series),-1.45% (inactive)
same,max response,[1]; [20],1.19%
same,max response,[1]; [21],1.48%
CC(=O)[C@H]1CC[C@H]2[C@@H]3C=CC4=CC(=O)CC[C@@]4(C)[C@H]3CC[C@]12C,"activity change, negative = inhibition",[1]; at 25.7 µM (top of the series),-2.63% (inactive)
same,max response,[1]; [20],-13.1%
same,max response,[1]; [21],-17%
CCCOc1cc(N)ccc1C(=O)OCCN(CC)CC,"activity change, negative = inhibition",[1]; at 25.7 µM (top of the series),-0.11% (inactive)
same,max response,[1]; [20],-10.4%
same,max response,[1]; [21],-6.99%
CC1CCC(NC(=O)N(CCCl)N=O)CC1 (configuration not stated),"activity change, negative = inhibition",[1]; at 57.5 µM (top of the series),0.815% (inactive)
same,max response,[1]; [20],10.3%
same,max response,[1]; [21],12.2%
C[C@@](Cc1ccc(O)c(O)c1)(NN)C(=O)O,outcome,[2],inactive
same,outcome,[3],inactive
same,"activity change, negative = inhibition",[1]; at 57.5 µM (top of the series),-0.657% (inactive)
same,max response,[1]; [20],-17.5%
same,max response,[1]; [21],-16%
same,outcome,[4],inactive
O.O.O.O.O.O.O.O=S(=O)([O-])[O-].[Co+2],outcome,[5],inactive
same,Potency,[6],inactive
same,Potency,[7],inactive
same,Potency,[8],inactive
same,Potency,[9],inactive
same,Potency,[10],inactive
C[C@H](CCC(=O)O)[C@H]1CC[C@H]2[C@@H]3[C@H](O)C[C@@H]4C[C@H](O)CC[C@]4(C)[C@H]3C[C@H](O)[C@]12C,outcome,[5],inactive
same,outcome,[11],inactive
same,Potency,[6],inactive
same,Potency,[12],inactive
same,Potency,[7],inactive
same,Potency,[13],inactive
same,Potency,[14],inactive
same,Potency,[15],inactive
same,Potency,[8],inactive
same,Potency,[16],inactive
same,Potency,[17],inactive
same,Potency,[18],inactive
same,outcome,[19],inactive
same,Potency,[9],inactive
same,Potency,[10],inactive
